# Measurements published in ChEMBL document CHEMBL4513216, “Probing the Open Global Health Chemical Diversity Library for Multistage-Active Starting Points for Next-Generation Antimalarials” (ACS Infect Dis, 2020).
# Screen size: about 69,000 compounds; about 8,600 (12%) showed an effect of 50% or more. Shown is part of a subset that was picked to be rich in strong results.
# Test system: Plasmodium berghei
# Assay: Screen against P. berghei liver stage (PbLuc), transformed with Luciferase, at 10uM
# Format: functional, HepG2
# Details: tested at 10 uM
row,Compound,INHIBITION
1,CN(C)C(=O)CN1C[C@H]2CC[C@@H](C1)N(Cc1cc(F)ccc1F)C2,0.139%
2,CCOC(=O)CSc1nnc([C@@H](N)C(C)C)o1,2.49%
3,CC/C=C(\C)CN1CCC(CNC(=O)c2ccnc(N)c2)C1 (stereo not drawn),-5.8%
4,CC(C)NC(=O)CC1COC2(CCN(Cc3cccs3)CC2)C1 (stereo not drawn),29.9%
5,CCC(Nc1ccc(CCN2CCOCC2)cc1)C(N)=O (stereo not drawn),-28.8%
6,COc1ccc2c(c1)OCC(Cc1cc(N3CCCC3)cnn1)C2 (stereo not drawn),-43.7%
7,CC(C(=O)N1CCCCC1)N1CCN(c2ncc(Cl)cn2)CC1 (stereo not drawn),-15%
8,Cc1ccc2nc(C)c(C)c(C(=O)N[C@H]3COC[C@@H]3N3CCCC3)c2c1,59.1%
9,Cc1cc(C)c2c(C(=O)N(C)C)cc(-c3cnc(N)nc3)nc2c1,5.91%
10,CN(Cc1ccco1)[C@@H]1CN(Cc2nccs2)C[C@@H]2CCCO[C@@H]21,44.3%
11,COc1ccc(F)c(-c2cc(NCCO)nc(N)n2)c1,-76.6%
12,CN1CCCC[C@@H]2[C@H]1[C@@H](c1ccccc1)CCN2C(=O)c1ccccc1,59.7%
13,CC(NC(=O)NCC(F)(F)F)c1nncn1C (stereo not drawn),11.5%
14,O=C(NC1CC1)C(c1ccccc1)N1CCn2c(nnc2C2CC2)C1 (stereo not drawn),6.05%
15,c1ccc(N2CCN(Cc3cnc(C4CCCCO4)nc3)CC2)cc1 (stereo not drawn),21.1%
16,O=C(N[C@@H]1CCN(Cc2cc3ccccc3s2)C[C@H]1O)c1cccnc1,22%
17,Cc1nc(C)n(CC2CN(CCCOc3ccccc3C)CCO2)n1 (stereo not drawn),24.4%
18,Cc1ccc(-c2nc(CSCCC(=O)NC(N)=O)co2)cc1,89.6%
19,CCN1CCO[C@@H]2CN(C(=O)c3ccc4[nH]ccc4c3)CC[C@@H]2C1,52.1%
20,CCOc1ccc(C(=O)Nc2c(C)nc3ccccn3c2=O)cc1,56.5%
21,C1CC(CN2CC[C@@H]3O[C@@H](c4nnc(C5CC5)o4)C[C@H]3C2)CCO1,14.5%
22,CC(Cn1cncn1)NC(=O)NCc1csc(N(C)C)n1 (stereo not drawn),23.6%
23,Cc1noc2nc3c(c(C(=O)/N=c4\[nH]ncs4)c12)CCC3,32.8%
24,Cn1cc(CN2CCn3cnc(COCC4CC4)c3C2)cn1,5.63%
25,CC1CN(Cc2noc(C3CC3)n2)CCN1Cc1nccn1C (stereo not drawn),55.9%
26,N#Cc1c(N2CCOCC2)nsc1-c1cccnc1,-31.3%
27,Cc1ccc2c(n1)N(CCN(C)C)CCN(C(=O)c1ccco1)C2,54.4%

row,Compound,INHIBITION
1,COc1ccc(NCc2c[nH]nc2-c2cccnc2)cc1,56.8%
2,CCOC(=O)N1CCN(C(=O)c2cc(OCC)c3ccoc3c2)CC1,58.2%
3,COCC(=O)N1CCN(Cc2csc(-c3ncccn3)n2)CC1,38.9%
4,Cc1nn(C)cc1-c1nn2c(C(F)(F)F)nnc2s1,-15.2%
5,NC(=O)c1nc(-c2ccc(Cl)cc2Cl)oc1N,-63.4%
6,CS(=O)(=O)CCC(=O)Nc1cc(Cl)c(Cl)cn1,35.2%
7,Cn1cnc2cc(C(=O)NS(=O)(=O)CC3CCCC3)ccc21,-20.6%
8,Cn1ccc2c(C(=O)N3CCCC(c4nnc[nH]4)C3)cccc21 (stereo not drawn),-66.9%
9,Cc1nc(C)n(CC2CCCN(Cc3cn4c(C)cccc4n3)C2)n1 (stereo not drawn),5.03%
10,CCC(Cn1ccnc1)n1cnc2scc(C)c2c1=O (stereo not drawn),14.9%
11,Cn1c(CN2CCCCC2)cc(=O)c(O)c1CN1CCCCC1,74%
12,COc1cc2nc3n(c(=O)c2cc1OC)CCN(C(=O)C1CC1)CC3,35.2%
13,CCCC(=O)N1C[C@@H]2CCN(c3cnccn3)C[C@@H]2C1,-30.7%
14,CCCOC(=O)N1CCCn2nc(C(=O)Nc3ccccc3)cc2C1,-34.4%
15,Cc1nc(CN2CCC3(CC2)CC(c2cccnc2)C(=O)N3C)cs1 (stereo not drawn),34.5%
16,CCNC(=O)CCN1CCCC1c1cccc2c1OCCO2 (stereo not drawn),-2.23%
17,COCCN1CCC2(CC1)CC(NCc1ccc(C)s1)c1ccccc12 (stereo not drawn),45.7%
18,Brc1cc(CNCc2nnc3n2CCC3)cs1,13.9%
19,Cc1csc(C2CCCN(C(=O)c3c[nH]c(C)n3)C2)n1 (stereo not drawn),24%
20,CC(=O)N1CCOC2(CCN(C(=O)C3CC3)CC2)C1,85.6%
21,Cc1n[nH]c(C)c1NC(=O)c1cccc(OCC(F)(F)F)n1,-14.9%
22,CCc1nc(C)sc1CN1CC[C@@](O)(C2CC2)[C@H](C)C1,29.7%
23,OCc1csc(N2CCN(Cc3cccc(F)c3)CC2)n1,28.7%
24,CCc1cc(NCC(O)CN2CCCCC2)n2ncnc2n1 (stereo not drawn),-0.79%
25,CC(C)NC(=O)N1CCC2(CC1)COc1ccccc1S(=O)(=O)N(C)C2,4.57%
26,CC(=O)N1CCC2(CC1)c1ncc(-c3ccc(F)cc3)n1CCN2C,39.4%
